ST2 IL33 inh: blocks human ST2 binding to IL-33 | 78,000 tested, 2.3% active | AlphaLISA ST2-Fc/biotin-IL-33 interaction, 1 h | inhibition, % for hits at 17 µM | Q01638; in the data active = inhibition above about 30%
Target sequence (Q01638 whole entry, looked up): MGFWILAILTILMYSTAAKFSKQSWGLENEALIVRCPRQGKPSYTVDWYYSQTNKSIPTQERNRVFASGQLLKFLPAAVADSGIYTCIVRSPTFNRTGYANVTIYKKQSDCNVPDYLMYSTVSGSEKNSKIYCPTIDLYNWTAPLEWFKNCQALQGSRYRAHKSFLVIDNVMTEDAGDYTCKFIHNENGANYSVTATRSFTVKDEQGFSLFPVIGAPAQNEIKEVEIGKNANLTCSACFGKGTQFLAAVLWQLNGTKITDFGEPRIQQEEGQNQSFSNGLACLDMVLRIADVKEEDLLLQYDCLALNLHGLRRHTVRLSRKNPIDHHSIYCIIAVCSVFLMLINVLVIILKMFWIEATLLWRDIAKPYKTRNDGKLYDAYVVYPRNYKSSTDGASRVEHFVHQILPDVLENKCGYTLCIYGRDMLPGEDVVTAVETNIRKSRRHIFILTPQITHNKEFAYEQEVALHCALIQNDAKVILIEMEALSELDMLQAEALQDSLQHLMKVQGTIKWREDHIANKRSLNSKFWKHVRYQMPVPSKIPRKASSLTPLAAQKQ
Of the large screens only hits and unclear results are named; the others gave an inactive call. This is one part of a sample in which hits are shown more often than they occur.

CCn1ncc(Cl)c1C(=O)N1CCN(C)C2(CCN(C)CC2)C1	none
CC(=O)Nc1ccc(-c2nc3ccc(NC(C)=O)cc3[nH]2)cc1	none
NC1=NN(c2ccccc2)CC1	ST2 IL33 inh 40%
O=C1CC(c2cccs2)CC2=C1C(c1cc(F)ccc1F)Nc1ccccc1N2 (stereo not drawn)	none
CCOc1ccc(NC(=O)Cc2ccc(OC)cc2)cc1	none
Cc1nc(S(=O)(=O)c2ccccc2)c(N2CCCCC2)o1	none
Cc1ccc(NS(=O)(=O)c2ccc3[nH]c(=O)c(=O)[nH]c3c2)c(Cl)c1	ST2 IL33 inh 37%
O=C(O)c1ccccc1N=Cc1nc(-c2ccccc2F)oc1O	none
O=C(c1cccc(F)c1)N1CCN(CCCc2ccccc2)CC1	none
Cc1cnc(C)c(N2CCOc3c(O)cc(-c4ccccc4C)cc3C2)n1	none
O=C1CC(N2CCC(O)CC2)C(=O)N1c1ccc(Br)cc1Br (stereo not drawn)	none
N#C/C(=C\c1ccc(O)cc1O)c1nc2ccccc2[nH]1	none
CC1=C[C@@H](CNC(=O)c2ccc(C#N)cc2)[C@H](C(C)C)C[C@H]1CC(=O)Nc1ccccn1	ST2 IL33 inh 81%
O=C1Nc2ccc(Br)cc2C(=O)N2CCN(C(=O)c3ccccc3)C[C@H]12	none
COc1ccc(C(=O)Nc2nc(-c3cc4ccccc4oc3=O)cs2)cc1OC	ST2 IL33 inh 38%
CCC(=O)Nc1cccc(C(=O)NCCn2nc(C)c(CC)c2C)c1	none
CNC(=O)COc1ccc(/C=C/c2ccccc2)cc1	none
O=C1CC(Nc2ccc(N3CCOCC3)cc2)C(=O)N1c1cccc([N+](=O)[O-])c1 (stereo not drawn)	ST2 IL33 inh 47%
Cc1cccc2sc(NC(=O)c3ccc(S(=O)(=O)N4CCc5ccccc54)cc3)nc12	none
O=C1CC(C(=O)NC2CCC(n3cnnc3)CC2)c2ccccc21 (stereo not drawn)	none
Cc1ccn2c(NC(=O)c3ccccc3F)c(-c3ccccc3)nc2c1	none
CCCCNC(=O)CSc1ncnc2nc[nH]c12	none
COc1ccc(Cl)cc1Nc1cc(C)nc2ccc(Cl)cc12	none
N#Cc1nc(COc2ccccc2F)oc1N1CCCCC1	ST2 IL33 inh 53%
COc1ccccc1C(CC(=O)O)c1ccc2c(c1)OCO2 (stereo not drawn)	none
Cc1cc(NC(=O)CN2C(=O)S/C(=C\c3ccccc3)C2=O)no1	none
O=[N+]([O-])CC(SCCO)c1ccc(O)cc1 (stereo not drawn)	none
CCOC(=O)C1CCCN(C(=O)CC2(c3ccccc3)CC(=O)N(CCc3ccccn3)C2=O)C1 (stereo not drawn)	none
Cc1cccc2[nH]c(C3CCN(C(=O)c4cc5n(n4)CCCN(C)C5)CC3)nc12	none
COc1ccccc1C(=O)N/C(=C\c1ccc(Br)cc1)C(=O)O	none
N#Cc1c(NC(=O)COc2cccc3ccccc23)sc2c1CCCC2	none
COc1cc(CN2CCN(c3cccc(C)c3C)CC2)cc([N+](=O)[O-])c1O	none
COC(=O)C1=C(NC(=O)c2ccc(C(C)(C)C)cc2)CCS1	ST2 IL33 inh 53.0%
O=C(NCc1ccccc1)C(=O)NCC1OCCc2ccccc21 (stereo not drawn)	none
CCN1CCCC1CN(CC1CCN(CCOC)CC1)C(=O)C1=NNC(=O)CC1 (stereo not drawn)	none
COC(=O)C(NC(=O)N1CCN(Cc2nc3cccnc3n2-c2cccc(C)c2)CC1)c1ccccc1 (stereo not drawn)	none
CCOC(=O)c1c(NC(C)=O)sc2c1CCN(Cc1ccccc1)C2	none
COc1cc(C=Nc2c(C)n(C)n(-c3ccccc3)c2=O)c([N+](=O)[O-])cc1OC	none
CN1CC2(CCN(C(=O)CCc3nc4ccccc4[nH]3)C2)OC1=O (stereo not drawn)	none
CC(=O)N1CCN(CCc2ccccc2)CC1	none
Cc1cccc(/C=C2\CS/C(=C\c3cccc(C)c3)C2=O)c1	ST2 IL33 inh 55%
N#Cc1nc(-c2ccc(F)cc2)oc1N1CCOCC1	none
CCOc1ccc(N2C(=O)S/C(=C\c3ccccc3)C2=O)cc1	none
Cc1[nH]c(=O)[nH]c(=O)c1S(=O)(=O)N(CCc1ccccc1)Cc1ccccc1	none
COc1cccc(-c2nc3cc(N=Cc4ccc([N+](=O)[O-])cc4)ccc3o2)c1	none
CC1CCCCC1NC(=O)C1CCCN(S(C)(=O)=O)C1 (stereo not drawn)	none
COc1ccc(-c2ncc(CN3CCCC(Nc4ccc(F)cc4)C3)cn2)cc1 (stereo not drawn)	none
O=C(NC(O)C(=O)c1cccs1)c1ccncc1 (stereo not drawn)	none
COc1ccc(/C=N\OCc2nc3c4c5c(sc4ncn3n2)CCCCC5)cc1	none
COc1ccc(OC)c(C2NC(=O)NC(C)=C2C(=O)OCCc2ccccc2)c1Br (stereo not drawn)	none
COc1cc(-c2ccc(NC(=O)c3ccco3)c(OC)c2)ccc1NC(=O)c1ccco1	ST2 IL33 inh 31%
O=C(Nc1cccc(-c2nc3ncccc3o2)c1)c1ccc(OCc2ccccc2)cc1	ST2 IL33 inh 33%
CCOc1ccc(N=CNc2ccc(OCC)cc2)cc1	none
COc1ccccc1/C=C/C1=NC(=C\c2ccc([N+](=O)[O-])cc2)/C(=O)O1	none
COc1ccc(C2=CC(c3ccccc3)n3ncnc3N2)cc1 (stereo not drawn)	none
